Compounds with a hit are over-represented: about 5.7% of the library has one in this group of screens.
L3MBTL1 block = inhibitors of human L3MBTL1; Potency, µM (series often up to 57.1 µM), for the others: at the top dose activity, negative = inhibition, most hits filed as inhibitors; AlphaScreen L3MBTL1–H3K9me1 peptide binding; 230,000 compounds, 0.66% hits; Q9Y468; AID 485360; further: potency means the concentration at half of the fitted maximal effect; on the % scale 0 is the no-effect control and ±100 the full control effect; nearly all actives have a fitted effect of over 60% in size
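AlphaScreen assay: L3MBTL1 (50 nM final) was preincubated 30 min at room temperature with biotinylated H3(1-15)K9me1 peptide (75 nM final), then 30 min with library compounds; streptavidin donor and nickel chelate acceptor beads (10 ug/mL final) added, 30 min dark.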
KDM4E inh = blocks human JMJD2E demethylase activity; 230,000 compounds, 1.6% hits; B2RXH2; Potency, µM (titrated, usually from 57.1 µM), for inactives: at the highest dose activity change, negative = inhibition, usual class: inhibitors; JMJD2E catalytic domain, FDH-coupled NADH fluorescence (FDH is formaldehyde dehydrogenase); active means well fitted inhibition curve with a large enough effect, not every such curve was filed as active; inconclusive means small, poorly fitted or top-dose-only effect, or another doubt; inactive means no such curve, though single readings can be large or run the other way;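 further: potency means the concentration at half of the fitted maximal effect; 0% = wells with enzyme and -100% = buffer wells without enzyme; nearly all actives have a fitted effect of over 50% in size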
Target sequence (B2RXH2 1-337 limits assumed): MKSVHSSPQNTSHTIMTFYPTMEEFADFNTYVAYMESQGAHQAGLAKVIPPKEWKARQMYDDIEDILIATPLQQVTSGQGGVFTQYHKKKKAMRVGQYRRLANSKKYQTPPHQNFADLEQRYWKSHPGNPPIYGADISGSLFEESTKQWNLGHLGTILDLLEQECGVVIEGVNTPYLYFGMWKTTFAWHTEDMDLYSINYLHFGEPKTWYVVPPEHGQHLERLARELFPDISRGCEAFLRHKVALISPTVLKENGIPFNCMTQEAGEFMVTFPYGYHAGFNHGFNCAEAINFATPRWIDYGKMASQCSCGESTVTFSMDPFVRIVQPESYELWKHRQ
JMJD2A Tudor = inhibitors of human JMJD2A Tudor domain. O75164. 390,000 compounds, 4.4% hits. Potency, µM (series often up to 114 µM), inactives show at the top dose activity change, negative = inhibition, actives largely listed as inhibitors. AlphaScreen JMJD2A-Tudor / H3K4me3 peptide binding. AID 504339; further: potency means the concentration at half of the fitted maximal effect; on the % scale 0 is the no-effect control and ±100 the full control effect; nearly all actives have a fitted effect of over 50% in size
BAZ2B inh = blocks human BAZ2B | Q9UIF8 | 360,000 compounds, 4.4% hits | AlphaScreen BAZ2B-H3K14Ac peptide displacement | Potency, µM (top dose mostly 114 µM), inactives show at the top dose activity change, negative = inhibition, actives largely listed as inhibitors | AID 504333; further: potency means the concentration at half of the fitted maximal effect; on the % scale 0 is the no-effect control and ±100 the full control effect; nearly all actives have a fitted effect of over 60% in size
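BAZ2B (50 nM) with biotin-H3(5-23)K14Ac peptide (50 nM) in PBS pH 7.4, 0.01% Tween-20, preformed 30 min, then compound 30 min at room temperature; top concentration 110uM. AlphaScreen streptavidin donor/nickel chelate acceptor beads (10 ug/mL final), 20 min dark, signal read.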
HP1b binding inh = blocks HP1-beta chromodomain binding to methylated histone tails. AID 540317. Potency, µM (doses to about 114 µM), inactives show top-dose activity change, negative = inhibition, most hits filed as inhibitors. AlphaScreen HP1-beta / biotin-H3K9me3 peptide binding. 390,000 compounds, 0.56% hits. P83916; further: potency means the concentration at half of the fitted maximal effect; nearly all actives have a fitted effect of over 70% in size
Target sequence (P83916 whole entry, looked up): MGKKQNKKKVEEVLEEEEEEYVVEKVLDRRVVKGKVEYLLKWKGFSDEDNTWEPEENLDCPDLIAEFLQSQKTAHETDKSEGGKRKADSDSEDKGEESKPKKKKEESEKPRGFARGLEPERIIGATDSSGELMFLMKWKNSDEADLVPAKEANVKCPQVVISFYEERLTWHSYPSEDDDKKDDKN
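AlphaScreen: HP1-beta (50 nM) preformed 30 min with biotin-H3(1-18)K9me3 peptide (50 nM) in PBS pH 7.4, 0.01% Tween-20. Compound added for 30 min at RT, then streptavidin donor/nickel chelate acceptor beads (10 ug/mL) for 30 min.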
PI5P4Ka inh = PI5P4K alpha (human) kinase inhibition | AID 652105 | P48426 | 330,000 compounds, 1.2% hits | PI5P4Kalpha enzyme, ADP-Glo luminescence, 60 min; hits give low values | max response, %; active means max response of -50% or lower; inconclusive means between -30% and -50%; inactive means -30% or higher; further: value at the top dose of about 77 µM; on the % scale 0 is the no-effect control and ±100 the full control effect
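PI5P4Kalpha ADP-Glo assay; 5 microM ATP final; 60 min RT reaction; HEPES pH 7.4/EGTA/CHAPS, 5% DMSO; controls lacking substrate or enzyme; luminescent end-point.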
The depositor's hits bear a star; u = inconclusive; x = not tested or not shown; [ ] = remark or other dose. Unless noted, the call rests on the fitted dose curve; in most records, active means well fitted inhibition curve with a large enough effect; inconclusive means small, poorly fitted or top-dose-only effect; inactive means no such curve, though single readings can be large or run the other way.

SMILES | L3MBTL1 block | KDM4E inh | JMJD2A Tudor | BAZ2B inh | HP1b binding inh | PI5P4Ka inh
CN(C)c1ccc(CNC(=O)c2ccc3c(c2)N(C)C(=O)C2CCCCN32)cc1 (configuration not stated) | x | x | 44.7µM* | 44.7µM* | -2.2%[57 µM] | x
CN(C)C1=NC[C@H](Cc2ccccc2)N1CCCC1CCCCC1 | 9.4% | x | -25.4% | -5.3% | 54.0% | 1.2
O=C(/C=C/c1ccc([N+](=O)[O-])cc1)c1ccccc(=O)c1O | x | x | u | x | u | -4.5
Cc1ccc(-c2nn(-c3cc(Cl)ccc3[N+](=O)[O-])c(=O)c3ccccc23)cc1C | -14.0% | -1.5% | u | 44.7µM* | u | 6.0
COc1cc(N2CCCC2)c(OC)cc1/C=C(/C#N)c1ccc(Br)cc1 | x | -9.6% | 20µM* | 12.6µM* | u | x
CN1C(=O)C2C(c3ccc(N(C)C)cc3)NN(Cc3ccccc3)C2C1=O (configuration not stated) | -12.8%[11.4 µM] | -12.9% | u | 39.8µM* | u | -2.1
CCOC(=O)c1cc(-c2ccc(OC)cc2)n(CCC(=O)NCc2ccc(OC)cc2)c1C | x | x | 2.6% | 2.1% | 31.1% | x
O=C(c1cccnc1)N1C2C=CC(C2)C1(C(F)(F)F)C(F)(F)F (configuration not stated) | x | 3.4% | 70.8µM* | u | -17.7% | -9.4
CCCCn1c(SCC(=O)NC2CC2)nc2cc(C(=O)OC)ccc2c1=O | x | x | x | x | x | 0.0
Cc1ccc(C(=O)NCCCNCCCN(C)C)cn1 | x | -1.0% | 50.1µM* | u | -2.5% | x
Cc1ccc(CN=c2c([N+](=O)[O-])nn(-c3cccc(C)c3)n2O)cc1 | x | 12.8% | 35.5µM* | u | u | 3.0
Cc1nc2nc(SCC(=O)Nc3cccc(Cl)c3)nn2c(C)c1Cc1ccccc1 | x | x | -6.4% | 4.3% | 22.2% | x
COc1c2ccc(OCC/C(C)=C/C(=O)C=C(C)C)cc2nc2occc12 | -3.6% | x | -19.4% | x | 30.2% | -19.7
CC(=O)C1=C(O)C(=O)N(CCc2c[nH]c3ccccc23)C1c1ccccc1 (configuration not stated) | -12.3% | u | -35.6% | u | 33.6% | -4.8
COc1ccc(C2c3c(nc(CCc4ccccc4)[nH]c3=O)Oc3ccc4ccccc4c32)cc1OC (configuration not stated) | x | x | -17.7% | x | x | x
COc1ccc(-c2nc(-c3ccccc3)c(-c3cc([N+](=O)[O-])ccc3C)[nH]2)cc1O | -22.1% | -5.3% | 44.7µM* | 39.8µM* | u | -16.0
CCCn1c(=O)c2ccccc2n2c(=S)[nH]nc12 | x | x | 1.41µM* | -5.2% | 26.6% | -10.2
CC(C)CC(NC(=O)C(CO)NC(=O)C1CCC(=O)N1)C(N)=O (configuration not stated) | 7.9% | -4.1% | 9.1% | x | 23.7% | -3.2
Cc1cc(Br)ccc1OCCCCNC(C)(C)C | -0.9% | -23.0% | 28.2µM* | 50.1µM* | 10.6% | -7.5
CCN(C(=O)c1ccc2c(=O)n3c(nc2c1)CCCCC3)c1ccccc1C | x | x | -23.7% | -8.4% | 18.8% | -7.6
CCOc1ccc(NCc2nnc(SCc3ccccc3Cl)n2-c2ccccc2)cc1 | u | -6.0% | 35.5µM* | 20µM* | -49.5% | x
CCOc1ccccc1NC(=O)Cn1c(=O)n(C(C)C)c(=O)c2oc3ccccc3c21 | x | x | 9.9% | -30.5% | 47.0% | x
O=C(COC(=O)Cc1ccc(F)cc1)NCc1ccco1 | u | 5.0% | -15.0% | 50.1µM* | 54.5% | -2.1
CCOC(=O)c1ccc(Nc2ccc(-c3ccc(OC)c(OC)c3)nn2)cc1 | 2.0% | -8.4% | 63.1µM* | x | 2.2% | x
